These results are taken from PubChem BioAssay AID651871 (Sanford-Burnham Center for Chemical Genomics, 2012).

Several values for one entry are separate records, joined by “and”; a condition that tells them apart may be missing. Identical values can stand only once.

The experiment deals with H9c2. Briefly: protection of cardiomyocytes from stress damage, SAR follow-up, cell-based, panel, H9c2 and HL-1, ATP luminescence, set 2 (AID 651871).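 Also: cells exposed to stressor for 2 h before ATP readout; reference of the scale not given here.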 The settings on record: H9c2/HL-1 cardiomyocytes, H2O2 oxidative stress, with H2O2, run 2, at 79 µM (top of the series).
In the case of `CCOC(=O)c1cccc(NC(=O)CNC(=O)c2cc(-c3cc(OC)c(OC)c(OC)c3)nc3ccccc23)c1`, the activity (protection/inhibition) is 114%. The value for `COc1ccc2c(c1OC)C(=O)N1c3ccccc3C(=O)N(Cc3cccc(Cl)c3Cl)C21` (centres undefined) was 101% and 61%; that for `COc1cc(-c2cc(C(=O)Nc3cccc(C(=O)NCc4ccccc4)c3)c3ccccc3n2)cc(OC)c1OC` was 119%. The figure for `COc1ccc2nc(-c3cc(OC)c(OC)c(OC)c3)cc(C(=O)NCC(=O)Nc3ccc(C(C)=O)cc3)c2c1` is 122% and 100%.
